From PubChem BioAssay (NCI) come the findings set out here.

Molecules are shown by their SMILES. The panel holds about 83,000 compounds, 20% with a hit somewhere; the sample as a whole holds those more often.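 Treatment: one concentration, 48 hours, 96-well format. Scoring: percent growth, with anything below 10 considered active.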 Values without a mark were called inactive. Activity calls are given as the source filed them.

Among the test systems are SK-MEL-2 melanoma; EKVX NSCLC; SN12C renal; UO-31 renal; TK-10 renal; ACHN renal; CAKI-1 renal; A498 renal; CCRF-CEM leukemia; MOLT-4 leukemia; SR leukemia; RPMI-8226 leukemia; OVCAR-8 ovarian; OVCAR-5 ovarian; OVCAR-4 ovarian; SK-OV-3 ovarian; OVCAR-3 ovarian; HS 578T breast; NCI/ADR-RES ovarian; IGROV1 ovarian.
What all share (test): NCI-60 one-dose screen, 48 h (100 = growth as untreated, 0 = no growth, -100 = all killed)
Details in all cases: 10 µM unless noted

`c1n[nH]cc1-c1nc2ccc3cn[nH]c3c2c2c1CCCC2`: the growth in the test with SK-MEL-2 melanoma was 104%; with EKVX NSCLC, 69.1%; in the test with SN12C renal, 74.3%; in the test on UO-31 renal it was 61.1%; with TK-10 renal, 104%; in the test on ACHN renal, 73.5%. The growth with CAKI-1 renal is 39.2%; in the test with A498 renal, 93.8%; in the test on CCRF-CEM leukemia it was 104%; with MOLT-4 leukemia, 92.7%; in the test with SR leukemia, 74.5%; in the test with RPMI-8226 leukemia, 85.3%. The growth with OVCAR-8 ovarian was 89.2%; in the test on OVCAR-5 ovarian it was 89.9%; with OVCAR-4 ovarian it was 96.1%; in the test with SK-OV-3 ovarian, 96.8%; with OVCAR-3 ovarian, 109%; with HS 578T breast, 53%.
On to `Cc1nc2sccn2c1-c1nnc(SCC(C)C)o1`, for which the growth is 92.1% in the test with SK-MEL-2 melanoma; 74.5% with EKVX NSCLC; 88.4% with SN12C renal; 67.7% in the test with UO-31 renal; 127% in the test with TK-10 renal; 87.8% with ACHN renal. For the same compound, the growth is 76.7% in the test on CAKI-1 renal; 98.5% in the test on A498 renal; 51.6% in the test on CCRF-CEM leukemia; 84.1% with MOLT-4 leukemia; 44.8% with SR leukemia; 57.9% with RPMI-8226 leukemia. Further, the growth with OVCAR-8 ovarian was 93.2%; in the test with OVCAR-5 ovarian it was 90.5%; with OVCAR-4 ovarian, 86%; with SK-OV-3 ovarian it was 102%; in the test with OVCAR-3 ovarian, 104%; with HS 578T breast it was 88.7%. For the same compound, the growth in the test with NCI/ADR-RES ovarian is 79%.
Consider `O=C(NNC(=S)NC(=O)c1ccccc1)c1ccc(OCc2nc3ccc(Cl)cc3[nH]2)cc1`, for which the growth in the test with SK-MEL-2 melanoma is -47.3% (active); in the test with EKVX NSCLC, -53% (active); in the test on SN12C renal, -80.2% (active); in the test on UO-31 renal, -76.1% (active); in the test with TK-10 renal, 11.2%; in the test with ACHN renal, -43% (active). In addition, the growth is -1.67% (active) with CAKI-1 renal; -55% (active) in the test with A498 renal; 2.87% (active) in the test on CCRF-CEM leukemia; 2.46% (active) in the test on MOLT-4 leukemia; 0.144% (active) in the test with SR leukemia; 5.01% (active) in the test on RPMI-8226 leukemia. The growth in the test on OVCAR-8 ovarian is -9.91% (active); in the test on OVCAR-5 ovarian, -43.7% (active); in the test with OVCAR-4 ovarian it was 16.3%; in the test with SK-OV-3 ovarian, -17.5% (active); with OVCAR-3 ovarian, 10.5%; in the test with HS 578T breast it was 3.54% (active). Also, the growth with NCI/ADR-RES ovarian was -25.3% (active).
Consider `COc1ccc(NC(=O)Cn2c(/C=C/c3cccc(OC)c3)nc3ccccc3c2=O)cc1`, for which the growth in the test with SK-MEL-2 melanoma is 87.9%; with EKVX NSCLC, 79.6%; in the test on SN12C renal, -24% (active); with UO-31 renal, -74.3% (active); with TK-10 renal, -42.9% (active); with ACHN renal it was -61.4% (active). Moreover, the growth with CAKI-1 renal is 50.9%; in the test with A498 renal it was -42.8% (active); in the test with CCRF-CEM leukemia, 89.4%; in the test with MOLT-4 leukemia, 97.4%; in the test on SR leukemia, 77.6%; in the test on RPMI-8226 leukemia, 41.1%. Further, the growth was 10.4% in the test with OVCAR-8 ovarian; 40% in the test with OVCAR-5 ovarian; -30.1% (active) with OVCAR-4 ovarian; 44.8% with SK-OV-3 ovarian; 37.7% in the test with IGROV1 ovarian; 28.5% with OVCAR-3 ovarian. Besides, the figures for the growth in the test with HS 578T breast and in the test on NCI/ADR-RES ovarian were 9.48% (active) and 35.4%, respectively.
With `CC(C)CN1C(=O)/C(=C\C(=O)c2cc3ccccc3oc2=O)c2ccccc21`, the growth is 101% in the test with SK-MEL-2 melanoma; 94.7% in the test with EKVX NSCLC; 89.9% in the test on SN12C renal; 52.1% with UO-31 renal; 98.2% in the test on TK-10 renal; 30.6% in the test with ACHN renal. The growth in the test with CAKI-1 renal is 81.2%; with A498 renal, 149%; in the test on CCRF-CEM leukemia, 37.2%; with MOLT-4 leukemia, 40%; in the test on SR leukemia, 34.6%; in the test with RPMI-8226 leukemia, 85.4%. Also, the growth with OVCAR-8 ovarian was 97.7%; with OVCAR-5 ovarian, 111%; with OVCAR-4 ovarian it was 87.3%; with SK-OV-3 ovarian it was 104%; with OVCAR-3 ovarian it was 51.1%; in the test on HS 578T breast, 102%. Moreover, in the test on NCI/ADR-RES ovarian, the growth is 95.8%.
Regarding `COc1ccc(NC(=O)Nc2nc3ccc([N+](=O)[O-])cc3s2)cc1`, the growth was 33.4% in the test with SK-MEL-2 melanoma; 9.23% (active) with EKVX NSCLC; 9.66% (active) in the test on SN12C renal; -5.06% (active) in the test on UO-31 renal; 29.7% in the test with TK-10 renal; 10.8% with ACHN renal. Besides, the growth with CAKI-1 renal is 13.9%; in the test on A498 renal, 21.8%; with CCRF-CEM leukemia it was 11.2%; with MOLT-4 leukemia, 8.05% (active); in the test with SR leukemia, 5.15% (active); in the test on RPMI-8226 leukemia, -2.91% (active). For the same compound, the growth in the test on OVCAR-8 ovarian was 17.1%; with OVCAR-5 ovarian, 60.4%; in the test on OVCAR-4 ovarian, 15.2%; in the test with SK-OV-3 ovarian it was 58.6%; with OVCAR-3 ovarian, 18%; with HS 578T breast, 5.84% (active). For the same compound, in the test on NCI/ADR-RES ovarian, the growth was -1.49% (active).
In the case of `CCc1ccccc1NC(=O)N/C(N)=N/c1nc2ccccc2s1`, the growth is 10.6% in the test on SK-MEL-2 melanoma; 27.6% in the test on EKVX NSCLC; 0.486% (active) in the test with SN12C renal; 34.7% in the test with UO-31 renal; 19.8% in the test on TK-10 renal; 1.6% (active) with ACHN renal. Moreover, the growth was 4.86% (active) with CAKI-1 renal; 60.3% with A498 renal; 4.47% (active) in the test with CCRF-CEM leukemia; 6.27% (active) in the test with MOLT-4 leukemia; 7.38% (active) with SR leukemia; 15.7% in the test with RPMI-8226 leukemia. Moreover, the growth with OVCAR-8 ovarian was -26.6% (active); in the test on OVCAR-5 ovarian it was 0.307% (active); in the test on OVCAR-4 ovarian it was 16.7%; in the test with SK-OV-3 ovarian, 7.32% (active); in the test on IGROV1 ovarian, 20%; with HS 578T breast, 27.1%. For the same compound, the growth with NCI/ADR-RES ovarian was -30.4% (active).
Take `CCOc1ccc(-c2cc(-c3cc(C(C)C)c(O)cc3C)nn2-c2ccc(S(N)(=O)=O)cc2)cc1`: the growth with SK-MEL-2 melanoma is 54.5%; in the test with EKVX NSCLC it was 30.9%; in the test with SN12C renal, 30.6%; in the test on UO-31 renal, 48.6%; with TK-10 renal it was 84.2%; in the test on ACHN renal, 54.1%. Also, the growth in the test on CAKI-1 renal is 58.7%; in the test with A498 renal it was 98.3%; in the test on CCRF-CEM leukemia, 11.3%; in the test with MOLT-4 leukemia, 11.6%; in the test on SR leukemia it was 5.54% (active); in the test on RPMI-8226 leukemia, 13.8%. For the same compound, the growth with OVCAR-8 ovarian is 36.4%; in the test with OVCAR-5 ovarian, 53%; in the test on OVCAR-4 ovarian it was 29.6%; with SK-OV-3 ovarian, 55.3%; in the test on IGROV1 ovarian, 80.4%; in the test with HS 578T breast it was 35.9%. The growth with NCI/ADR-RES ovarian was 4.14% (active).
